The full data set covers some 8,800 targets. This sample favours those with a hit. About 0.5% of all pairs of compound and target were hits. Unmarked numbers belong to inactive results.
Columns and labels:
Experiment in all cases: log2 fold change, soluble protein after heating vs DMSO (PISA); higher = thermal stabilisation; K562 lysate, 10 uM; active = over 0.2 and 3.5 SD of the protein, either way, in both replicates (recomputed)
[1] = compound: CS(=O)(=O)CCNCc1ccc(-c2ccc3ncnc(Nc4ccc(OCc5cccc(F)c5)c(Cl)c4)c3c2)o1 [lapatinib]
Method in brief: (§1)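 Values give the log-two fold change in thermal stability against solvent controls, from duplicates. Crude K562 extract at 1 mg/mL protein, made by dounce homogenisation in PBS pH 7.4 with 1 mM MgCl2, was treated with 10 μM compound for 30 min. After 3 min heating across 48°C-58°C, aliquots were pooled, adjusted to 0.5% NP-40 at 4°C and centrifuged at 21,000xg for 90 min. The supernatant was measured by TMTpro 16plex LC-MS/MS with channel sums equalised.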

[2] = compound: CS(=O)(=O)N1CCN(Cc2cc3nc(-c4cccc5[nH]ncc45)nc(N4CCOCC4)c3s2)CC1 [pictilisib]
Method in brief: as §1

[3] = compound: C[C@@H](Oc1cc(-c2cnn(C3CCNCC3)c2)cnc1N)c1c(Cl)ccc(F)c1Cl [crizotinib]
Method in brief: as §1

[4] = compound: C[C@H](C1=CC=C(C=C1)C(=O)NC2=C3C=CNC3=NC=C2)N
Method in brief: as §1

[5] = compound: C[C@H](Nc1ncnc2nc[nH]c12)c1cc2cccc(Cl)c2c(=O)n1-c1ccccc1 [duvelisib]
Method in brief: as §1

[6] = compound: Cc1cc(Nc2cc(CN3CCOCC3)c3nc(C)c(Cc4ccc(Cl)cc4F)n3n2)n[nH]1 [gandotinib]
Method in brief: as §1

[7] = compound: Cc1cc(Nc2cc(N3CCN(C)CC3)nc(Sc3ccc(NC(=O)C4CC4)cc3)n2)n[nH]1 [tozasertib]
Method in brief: as §1

[8] = compound: Cc1ccc(-n2nc(C(C)(C)C)cc2NC(=O)Nc2ccc(OCCN3CCOCC3)c3ccccc23)cc1 [doramapimod]
Method in brief: as §1

[9] = compound: Cc1ccc(NC(=O)c2ccc(CN3CC[C@H](N(C)C)C3)c(C(F)(F)F)c2)cc1Nc1nccc(-c2cncnc2)n1 [bafetinib]
Method in brief: as §1

[10] = compound: Cc1cccc(CC(=O)N2CCc3c2ccc(-c2cn(C)c4ncnc(N)c24)c3F)n1
Method in brief: as §1

Chain of UniProt Q15058 (Q15058 whole entry, looked up): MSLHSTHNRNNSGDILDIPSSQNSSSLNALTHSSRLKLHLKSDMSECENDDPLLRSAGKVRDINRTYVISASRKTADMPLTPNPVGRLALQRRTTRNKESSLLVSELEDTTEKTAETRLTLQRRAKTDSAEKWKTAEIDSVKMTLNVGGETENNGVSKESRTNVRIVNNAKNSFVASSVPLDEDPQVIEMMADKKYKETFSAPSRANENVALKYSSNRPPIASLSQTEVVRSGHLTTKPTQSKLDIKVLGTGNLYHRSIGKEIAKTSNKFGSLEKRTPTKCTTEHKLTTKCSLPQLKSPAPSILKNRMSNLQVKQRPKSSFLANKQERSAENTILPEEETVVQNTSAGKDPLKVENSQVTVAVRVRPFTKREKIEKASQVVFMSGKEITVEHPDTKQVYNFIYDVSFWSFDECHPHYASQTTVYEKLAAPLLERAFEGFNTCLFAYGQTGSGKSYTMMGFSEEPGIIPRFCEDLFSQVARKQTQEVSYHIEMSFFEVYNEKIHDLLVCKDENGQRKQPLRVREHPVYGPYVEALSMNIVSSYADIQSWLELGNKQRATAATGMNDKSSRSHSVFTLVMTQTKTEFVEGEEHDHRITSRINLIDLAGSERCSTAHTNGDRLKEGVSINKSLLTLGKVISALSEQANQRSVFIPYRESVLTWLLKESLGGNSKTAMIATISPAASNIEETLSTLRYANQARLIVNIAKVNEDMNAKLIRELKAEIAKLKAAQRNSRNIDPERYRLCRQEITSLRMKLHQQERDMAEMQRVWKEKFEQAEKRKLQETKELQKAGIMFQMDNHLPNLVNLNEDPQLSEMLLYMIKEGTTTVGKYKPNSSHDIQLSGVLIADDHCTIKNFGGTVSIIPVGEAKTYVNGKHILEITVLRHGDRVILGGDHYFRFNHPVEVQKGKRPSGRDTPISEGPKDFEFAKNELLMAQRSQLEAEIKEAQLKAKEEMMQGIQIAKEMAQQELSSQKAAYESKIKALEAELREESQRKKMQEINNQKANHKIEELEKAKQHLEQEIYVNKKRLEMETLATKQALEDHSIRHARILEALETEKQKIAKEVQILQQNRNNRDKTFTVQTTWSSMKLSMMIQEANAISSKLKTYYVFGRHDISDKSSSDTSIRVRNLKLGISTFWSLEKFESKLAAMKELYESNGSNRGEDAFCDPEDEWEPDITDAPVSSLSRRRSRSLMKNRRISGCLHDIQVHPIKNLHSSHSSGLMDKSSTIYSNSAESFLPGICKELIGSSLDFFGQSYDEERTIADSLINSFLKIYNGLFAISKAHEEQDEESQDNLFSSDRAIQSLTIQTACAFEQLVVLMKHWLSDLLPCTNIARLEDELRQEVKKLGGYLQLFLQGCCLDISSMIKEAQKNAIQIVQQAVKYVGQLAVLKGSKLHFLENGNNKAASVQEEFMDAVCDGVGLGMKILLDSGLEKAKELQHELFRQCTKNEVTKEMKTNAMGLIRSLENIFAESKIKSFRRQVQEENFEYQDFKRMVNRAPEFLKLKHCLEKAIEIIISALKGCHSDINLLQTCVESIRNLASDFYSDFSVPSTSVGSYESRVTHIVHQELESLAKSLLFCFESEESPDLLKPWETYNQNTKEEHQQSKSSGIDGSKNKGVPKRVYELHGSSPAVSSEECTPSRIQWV
Chain of UniProt Q15031 (Q15031 whole entry, looked up): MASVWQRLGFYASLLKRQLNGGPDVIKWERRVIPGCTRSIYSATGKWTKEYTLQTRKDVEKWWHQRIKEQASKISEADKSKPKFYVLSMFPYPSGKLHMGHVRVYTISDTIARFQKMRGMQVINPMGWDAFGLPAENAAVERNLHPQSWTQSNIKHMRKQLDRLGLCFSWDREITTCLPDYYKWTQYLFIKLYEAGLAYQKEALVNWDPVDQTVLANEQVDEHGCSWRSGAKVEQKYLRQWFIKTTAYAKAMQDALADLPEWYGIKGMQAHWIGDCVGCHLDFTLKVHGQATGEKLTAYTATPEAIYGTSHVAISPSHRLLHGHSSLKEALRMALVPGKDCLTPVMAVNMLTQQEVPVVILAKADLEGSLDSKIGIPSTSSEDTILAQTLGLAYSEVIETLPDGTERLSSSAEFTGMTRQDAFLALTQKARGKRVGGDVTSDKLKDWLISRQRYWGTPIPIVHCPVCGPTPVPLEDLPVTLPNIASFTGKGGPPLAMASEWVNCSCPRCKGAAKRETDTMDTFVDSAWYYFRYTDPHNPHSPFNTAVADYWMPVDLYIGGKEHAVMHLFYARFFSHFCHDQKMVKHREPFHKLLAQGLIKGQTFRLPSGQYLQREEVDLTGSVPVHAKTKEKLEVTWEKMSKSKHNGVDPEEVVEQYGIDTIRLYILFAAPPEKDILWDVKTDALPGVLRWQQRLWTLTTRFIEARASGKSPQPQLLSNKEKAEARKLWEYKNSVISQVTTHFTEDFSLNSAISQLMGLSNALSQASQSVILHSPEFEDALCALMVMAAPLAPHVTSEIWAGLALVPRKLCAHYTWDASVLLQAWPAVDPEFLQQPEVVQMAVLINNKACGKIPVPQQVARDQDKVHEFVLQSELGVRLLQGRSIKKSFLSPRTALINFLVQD
Chain of UniProt P27816 (P27816 whole entry, looked up): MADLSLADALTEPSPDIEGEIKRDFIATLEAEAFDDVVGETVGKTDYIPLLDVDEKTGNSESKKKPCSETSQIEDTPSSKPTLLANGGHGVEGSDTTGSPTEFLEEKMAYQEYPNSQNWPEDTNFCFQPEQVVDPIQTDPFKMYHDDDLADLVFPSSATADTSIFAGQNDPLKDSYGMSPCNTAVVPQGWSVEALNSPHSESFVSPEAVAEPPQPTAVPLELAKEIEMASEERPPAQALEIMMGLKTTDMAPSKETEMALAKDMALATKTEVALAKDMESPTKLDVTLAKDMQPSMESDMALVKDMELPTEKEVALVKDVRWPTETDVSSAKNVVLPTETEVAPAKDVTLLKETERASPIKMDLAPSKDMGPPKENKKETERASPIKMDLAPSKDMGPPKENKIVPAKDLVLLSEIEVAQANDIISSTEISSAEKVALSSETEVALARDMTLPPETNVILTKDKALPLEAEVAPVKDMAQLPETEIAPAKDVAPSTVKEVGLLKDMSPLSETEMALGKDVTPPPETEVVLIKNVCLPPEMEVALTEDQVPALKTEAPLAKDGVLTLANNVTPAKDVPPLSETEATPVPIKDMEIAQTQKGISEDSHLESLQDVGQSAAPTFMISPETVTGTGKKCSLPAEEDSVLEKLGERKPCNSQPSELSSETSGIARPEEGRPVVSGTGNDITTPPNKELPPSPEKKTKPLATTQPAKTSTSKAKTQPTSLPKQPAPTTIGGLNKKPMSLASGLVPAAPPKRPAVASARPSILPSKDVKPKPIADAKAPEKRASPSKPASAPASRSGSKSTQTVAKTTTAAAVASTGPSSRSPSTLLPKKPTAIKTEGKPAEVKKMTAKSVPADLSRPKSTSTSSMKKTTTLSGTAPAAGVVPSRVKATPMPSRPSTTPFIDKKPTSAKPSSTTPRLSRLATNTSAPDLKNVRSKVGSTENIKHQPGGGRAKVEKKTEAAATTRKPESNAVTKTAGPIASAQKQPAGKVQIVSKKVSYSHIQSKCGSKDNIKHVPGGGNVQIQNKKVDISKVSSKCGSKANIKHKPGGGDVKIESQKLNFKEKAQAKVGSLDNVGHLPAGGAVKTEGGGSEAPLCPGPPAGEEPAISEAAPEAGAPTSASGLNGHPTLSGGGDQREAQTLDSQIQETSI
Chain of UniProt Q9HD34 (Q9HD34 whole entry, looked up): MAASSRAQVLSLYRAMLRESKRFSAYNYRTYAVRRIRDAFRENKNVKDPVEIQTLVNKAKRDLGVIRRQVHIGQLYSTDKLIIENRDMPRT
Chain of UniProt Q9BV79 (Q9BV79 whole entry, looked up): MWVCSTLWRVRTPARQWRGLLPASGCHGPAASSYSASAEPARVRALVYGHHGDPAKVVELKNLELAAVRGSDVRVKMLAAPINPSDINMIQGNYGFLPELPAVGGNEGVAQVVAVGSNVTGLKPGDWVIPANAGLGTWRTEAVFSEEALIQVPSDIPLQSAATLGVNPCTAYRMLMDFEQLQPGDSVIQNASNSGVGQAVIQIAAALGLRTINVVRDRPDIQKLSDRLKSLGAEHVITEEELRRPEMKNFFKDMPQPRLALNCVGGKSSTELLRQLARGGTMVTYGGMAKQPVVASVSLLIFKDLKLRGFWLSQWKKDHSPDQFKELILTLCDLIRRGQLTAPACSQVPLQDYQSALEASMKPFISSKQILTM
Chain of UniProt Q9UFC0 (Q9UFC0 whole entry, looked up): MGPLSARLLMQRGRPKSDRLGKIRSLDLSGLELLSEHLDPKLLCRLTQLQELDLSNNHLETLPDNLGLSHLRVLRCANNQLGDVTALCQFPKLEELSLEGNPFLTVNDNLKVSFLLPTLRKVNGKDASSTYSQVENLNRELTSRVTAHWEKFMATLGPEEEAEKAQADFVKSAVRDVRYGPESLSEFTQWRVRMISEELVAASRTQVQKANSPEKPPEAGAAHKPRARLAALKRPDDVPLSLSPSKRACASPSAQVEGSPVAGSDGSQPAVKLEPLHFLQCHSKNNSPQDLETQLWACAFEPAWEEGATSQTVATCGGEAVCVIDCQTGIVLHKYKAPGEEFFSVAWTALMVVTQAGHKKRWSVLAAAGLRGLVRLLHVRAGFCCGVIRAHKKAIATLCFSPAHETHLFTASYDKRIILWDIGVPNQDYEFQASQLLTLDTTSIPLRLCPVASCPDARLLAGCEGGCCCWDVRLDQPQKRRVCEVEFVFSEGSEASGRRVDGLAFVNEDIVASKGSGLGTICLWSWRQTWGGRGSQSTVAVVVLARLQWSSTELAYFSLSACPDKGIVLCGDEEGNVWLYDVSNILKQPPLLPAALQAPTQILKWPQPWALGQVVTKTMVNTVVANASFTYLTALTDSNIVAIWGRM
Chain of UniProt Q8WV92 (Q8WV92 whole entry, looked up): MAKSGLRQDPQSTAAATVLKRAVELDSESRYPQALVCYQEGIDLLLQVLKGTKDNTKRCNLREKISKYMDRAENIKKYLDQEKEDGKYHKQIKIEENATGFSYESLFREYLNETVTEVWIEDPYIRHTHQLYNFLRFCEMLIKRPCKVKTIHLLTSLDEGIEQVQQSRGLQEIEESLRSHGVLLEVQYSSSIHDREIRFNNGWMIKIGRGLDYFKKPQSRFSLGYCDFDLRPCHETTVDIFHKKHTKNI

Target	log2 fold change [1]	log2 fold change [2]	log2 fold change [3]	log2 fold change [4]	log2 fold change [5]	log2 fold change [6]	log2 fold change [7]	log2 fold change [8]	log2 fold change [9]	log2 fold change [10]
KPNA2 (UniProt P52292)	-0.016	0.024	-0.063	-0.001	0.011	-0.066	0.017	0.003	-0.028	0.05
MAP4 (UniProt P27816)	-0.002	0.012	0.013	-0.032	-0.004	0.058	-0.014	-0.044	0.018	-0.007
MGAT5 (UniProt Q09328)	0.022	0.066	-0.051	0.098	0.018	-0.106	-0.037	0.023	0.079	-0.112
MINK1 (UniProt Q8N4C8)	-0.084	-0.02	-0.149	0.271	0.026	-0.102	0.014	0.24	-0.158	0.249
LARS2 (UniProt Q15031)	-0.012	-0.073	-0.047	0.014	-0.039	-0.2	0.054	0.012	-0.067	0.044
MRPL12 (UniProt P52815)	0.094	-0.019	0.086	-0.1	0.011	0	0.077	-0.031	-0.073	0.035
LUC7L (UniProt Q9NQ29)	-0.022	-0.009	0.097	-0.097	0.006	-0.32 (active)	0.012	-0.028	-0.022	0.023
MITD1 (UniProt Q8WV92)	0.003	-0.032	0.046	0.086	0.055	0.025	-0.015	-0.049	-0.118	-0.085
KIF14 (UniProt Q15058)	0.016	-0.277	-0.053	-0.082	0.025	-0.011	0.002	0.046	-0.087	0.042
LYRM4 (UniProt Q9HD34)	-0.036	-0.026	-0.034	0.413 (active)	0.031	-0.095	-0.021	-0.047	0.008	-0.007
MCCC1 (UniProt Q96RQ3)	-0.022	-0.038	-0.004	0.106	0.017	-0.14	-0.019	0.003	-0.048	-0.093
LDAH isoform 2 (UniProt Q9H6V9)	0.014	0.006	-0.062	-0.016	0.008	-0.036	0.06	0.021	-0.01	0.143
LZTR1 (UniProt Q8N653)	0.177	-0.031	-0.092	0.135	-0.033	-0.121	-0.023	0.083	0.005	0.026
MARK3 (UniProt P27448)	0.007	-0.061	-0.206	0.043	0.011	-0.089	-0.143	-0.081	-0.088	0.049
KLC2 (UniProt Q9H0B6)	-0.012	-0.057	-0.047	0.025	-0.031	-0.145	0.012	0.065	-0.043	0.074
MED10 (UniProt Q9BTT4)	0.107	0.232	0.016	-0.024	0.016	0.04	-0.057	0.014	0.187	0.055
MED8 isoform 2 (UniProt Q96G25)	0.005	-0.051	0.014	0.269 (active)	0.023	-0.026	0.047	0.069	-0.031	-0.044
LRWD1 (UniProt Q9UFC0)	-0.026	-0.049	-0.199	-0.011	0	-0.102	-0.007	0.029	-0.082	0.019
LAGE3 (UniProt Q14657)	0.002	-0.032	-0.014	0.04	-0.12	-0.013	0.043	0.009	0.084	0.013
KIF21A isoform 5 (UniProt Q7Z4S6)	-0.014	-0.018	-0.021	0.157	-0.032	-0.077	0.005	0.019	-0.019	-0.062
MECR (UniProt Q9BV79)	-0.028	-0.038	0.007	-0.11	0.007	0.045	0.007	0.02	-0.005	0.013
MBD2 (UniProt Q9UBB5)	-0.009	0.017	0.006	-0.035	0.02	-0.004	0.029	0.045	-0.006	-0.032
MICB, A0A140T979	-0.169	-0.074	-0.067	-0.042	0.052	0.011	-0.177	-0.003	-0.001	0.027
MRPL30 isoform 2 (UniProt Q8TCC3)	0.03	-0.029	-0.094	0.746 (active)	0.068	-0.373 (active)	0.158	0.013	0.043	-0.458 (active)
LSG1 (UniProt Q9H089)	-0.002	-0.044	-0.191	-0.099	-0.075	0.037	-0.03	0.085	-0.077	0.072
MRPL19 (UniProt P49406)	-0.026	-0.024	-0.071	-0.094	-0.026	0.029	0.014	0.011	-0.048	0.051
MIF (UniProt P14174)	0.04	0.06	-0.022	-0.258 (active)	0.022	0.11	-0.057	0.008	0.383	0.024
MAST2 (UniProt Q6P0Q8)	0.012	0.161	-0.004	-0.171	-0.065	-0.07	0.148	-0.034	-0.289	-0.092
MLLT11 (UniProt Q13015)	0.051	0.237	0	0.025	0.002	0.329	0.087	0.447 (active)	-0.017	0.084
LARP4B (UniProt Q92615)	0.01	0.016	-0.019	-0.051	-0.033	0.029	-0.009	-0.044	-0.047	0.096

Reference: the supplement of paper PMC10849652
